Bioassay records deposited in PubChem by Broad Institute.
Only a selection was taken, and hits are over-represented in it overall.
STK33 kin inh: blocks human STK33 kinase activity | Q9BYT3 | ADP-Glo luminescence, MBP substrate | inhibition, % at 12.5 µM | hit rate 0.44% among 27,000 | AID 2322; in the data active = inhibition above about 20%
Target sequence (Q9BYT3 whole entry, looked up): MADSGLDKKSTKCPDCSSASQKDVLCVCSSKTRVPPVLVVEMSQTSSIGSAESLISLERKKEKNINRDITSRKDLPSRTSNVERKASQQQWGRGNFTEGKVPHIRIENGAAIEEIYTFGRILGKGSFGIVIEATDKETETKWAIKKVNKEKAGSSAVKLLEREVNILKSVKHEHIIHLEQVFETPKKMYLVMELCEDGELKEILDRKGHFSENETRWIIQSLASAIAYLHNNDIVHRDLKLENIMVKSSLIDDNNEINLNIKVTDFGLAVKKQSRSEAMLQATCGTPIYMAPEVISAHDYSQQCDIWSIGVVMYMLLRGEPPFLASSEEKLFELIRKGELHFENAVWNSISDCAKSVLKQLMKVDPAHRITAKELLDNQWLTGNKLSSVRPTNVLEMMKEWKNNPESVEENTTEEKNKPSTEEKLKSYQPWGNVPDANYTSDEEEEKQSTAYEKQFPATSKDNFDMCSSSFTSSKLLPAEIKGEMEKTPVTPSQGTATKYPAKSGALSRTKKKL
PD-1 reverse act: activators reversing PD-1 mediated T-cell inhibition; primary human CD4 T cells, PD-L1 beads, CellTiter-Glo 96 h; activation, % (concentration not given with the values); 29,000 tested, under 10 active; AID 2316; call rule not given here;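 also: 0% = median vehicle wells and 100% = positive control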
The depositor's hits bear a star; nt = not tested or not shown.

SMILES | STK33 kin inh | PD-1 reverse act
O=C(O)COc1c(-c2ccccc2)oc2ccccc2c1=O | 3 | 1
C[C@@H]1CN([C@@H](C)CO)C(=O)c2cccc(NC(=O)Nc3ccc(C(F)(F)F)cc3)c2O[C@@H]1CN(C)Cc1ccc(Cl)c(Cl)c1 | nt | -3
COc1ccc(NC(=O)N(C)C[C@H]2Oc3ccc(N(C)C)cc3CC(=O)N([C@@H](C)CO)C[C@H]2C)cc1 | 1 | 2
Cc1noc(C)c1NC(=O)N(C)C[C@H]1Oc2ccc(NC(=O)CCC(F)(F)F)cc2C(=O)N([C@H](C)CO)C[C@@H]1C | nt | 1
C[C@@H]1CC(=O)c2c(ccc3c2C(=O)c2cccc(O)c2C3=O)C1 | 9 | 1
COc1ccc(CN(C)C[C@H]2OCc3cnnn3CCCC(=O)N([C@H](C)CO)C[C@@H]2C)cc1 | 0 | nt
C[C@@H]1CN([C@H](C)CO)C(=O)c2cccc(NC(=O)c3cnccn3)c2O[C@@H]1CN(C)Cc1ccc2c(c1)OCO2 | nt | 2
Cc1noc(C)c1NC(=O)Nc1cccc2c1O[C@H](CN(C)C)[C@H](C)CN([C@H](C)CO)C2=O | nt | 4
COc1c(O)cc2oc(-c3ccc(O)cc3)cc(=O)c2c1O | 15 | 2
CN1c2ccccc2C(=O)/C(=C\Nc2cc(C(F)(F)F)cc(C(F)(F)F)c2)S1(=O)=O | nt | 0
O=C(NCCCn1cc(Br)cn1)Nc1ccccc1C(F)(F)F | 1 | nt
O=c1c(O[C@@H]2O[C@H](CO)[C@H](O)[C@H](O)[C@H]2O)c(-c2ccc(O)c(O)c2)oc2cc(O)cc(O)c12 | 5 | 0
COc1cc2oc(-c3ccc(O)cc3)cc(=O)c2c(O)c1OC | 60* | -2
C[C@@H]1O[C@@H](O[C@H]2[C@H](OC(=O)[C@]34CCC(C)(C)C[C@H]3C3=CCC5[C@@]6(C)C[C@H](O)[C@H](O[C@@H]7O[C@H](C(=O)O)[C@@H](O)[C@H](O)[C@H]7O)[C@@](C)(CO)C6[C@H](O)C[C@@]5(C)[C@]3(C)C[C@H]4O)O[C@@H](CO)[C@@H]2O)[C@H](O)[C@H](O)[C@H]1O[C@@H]1OC[C@@H](O)[C@H](O[C@H]2OC[C@](O)(CO)[C@H]2O)[C@H]1O (stereo not given in full) | -4 | -3
COc1c(C2OCC(OC(C)=O)C(OC(C)=O)C2OC(C)=O)c(O)cc2oc(-c3ccc(OC4OC(CO)C(O)C(O)C4O)cc3)cc(=O)c12 (stereo not given) | -2 | -1
O=c1c(O)c(-c2cc(O)c(O)c(O)c2)oc2cc(O)cc(O)c12 | 36* | nt
CN(C)CCCn1cc(C2=C(c3c[nH]c4ccccc34)C(=O)NC2=O)c2ccccc21 | 114* | nt
COc1ccc(C#Cc2ccc3c(c2)[C@]2(C(=O)N3)[C@H](C(=O)N3CCCCCCC3)[C@H]3C(=O)O[C@H](c4ccccc4)[C@H](c4ccccc4)N3[C@@H]2c2ccccc2OCCO)cc1 | 30* | nt
CN1CCc2cccc3c2[C@H]1Cc1ccc(O)c(O)c1-3 | 24* | nt
O=C1O[C@H](c2ccccc2)[C@H](c2ccccc2)N2[C@H]1[C@@H](C(=O)N1CCCCCCC1)[C@]1(C(=O)Nc3ccc(C#CC4(O)CCCCCC4)cc31)[C@H]2c1ccccc1OCCO | 21* | nt
COc1ccc(/C=C/C(=O)O[C@]2(C)CCC3C(C(=O)O)=CO[C@@H](O[C@@H]4O[C@H](CO)[C@@H](O)[C@H](O)[C@H]4O)[C@@H]32)cc1 (stereo not given in full) | -4 | -1
O=C(Nc1cccc(NC(=O)c2ncn[nH]2)c1)c1cccc(Cl)c1 | 32* | -2
O=C1c2c(O)ccc(O)c2C(=O)c2c(NCCNCCO)ccc(NCCNCCO)c21 | 58* | nt
O=C(Nc1ccccc1C(=O)O)c1ncn[nH]1 | 2 | 2
COc1ccc2c(C)c(CCC(=O)O)c(=O)oc2c1C | 2 | 0
SMILES | STK33 kin inh | PD-1 reverse act
COc1ccc(S(=O)(=O)N(C)CC(=O)Nc2ccccc2SC)cc1C | -6 | nt
O=C(CSc1nnc(-c2ccncc2)n1-c1ccccc1)Nc1ccnc2ccccc12 | 3 | nt
COc1c(O)cc2oc(-c3ccc(O[C@@H]4O[C@H](CO)[C@@H](O)[C@H](O)[C@H]4O)cc3)cc(=O)c2c1O | 51* | 0
O=c1c(O)c(-c2ccccc2)oc2cc(O)cc(O)c12 | 1 | 0
OC(COc1ccc2ccccc2c1Br)Cn1cnc(-c2ccccc2)c1 (stereo not given) | 1 | nt
COc1ccc(-c2cc(=O)c3c(O)cc(O)cc3o2)cc1O | 46* | nt
O=C(/C=C/c1ccccc1)c1ccc(O)cc1 | 27* | nt
Cc1ccc(N(C(C)C(=O)Nc2cc(C(F)(F)F)ccc2Cl)S(C)(=O)=O)cc1C (stereo not given) | 5 | 0
CC[C@H](CO)Nc1nc(NCc2ccccc2)c2ncn(C(C)C)c2n1 | 17 | 4
Cc1ccc(S(=O)(=O)N(C)C[C@H]2Oc3ccc(NC(=O)NC(C)C)cc3CC(=O)N([C@@H](C)CO)C[C@@H]2C)cc1 | 1 | 0
C[C@@H]1CCCCO[C@H](CN(C)C(=O)c2ccccc2)[C@@H](C)CN([C@H](C)CO)C(=O)c2cc(NC(=O)Nc3ccc(C(F)(F)F)cc3)ccc2O1 | 3 | -1
NCCCCCCNS(=O)(=O)c1cccc2c(Cl)cccc12 | 0 | 0
CC(C)n1cnc2c(Nc3cccc(Cl)c3)nc(NCCO)nc21 | 90* | 7
C[C@@H]1O[C@@H](O[C@@H]2[C@@H](O)[C@H](O[C@@H]3[C@@H](O)[C@@H](O)[C@H](O[C@H]4[C@H](OC(=O)[C@]56CCC(C)(C)C[C@H]5C5=CCC7[C@@]8(C)C[C@H](O)[C@H](O[C@@H]9O[C@H](C(=O)O)[C@@H](O)[C@H](O)[C@H]9O)[C@@](C)(CO)C8[C@H](O)C[C@@]7(C)[C@]5(C)C[C@H]6O)OC[C@H](O)[C@@H]4O)O[C@H]3C)OC[C@H]2O)[C@H](O)[C@H](O)[C@H]1O (stereo not given in full) | 23* | 3
O=c1cc(-c2ccc(O[C@@H]3O[C@H](CO)[C@@H](O)[C@H](O)[C@H]3O)cc2)oc2cc(O)cc(O)c12 | 50* | 1
O=C(CSc1nc2ccc(N3C(=O)c4ccccc4C3=O)cc2s1)c1ccccc1 | nt | 1
C[C@@H]1CN([C@H](C)CO)C(=O)Cc2cc(NS(C)(=O)=O)ccc2O[C@H]1CN(C)C | 0 | 2
COc1ccc([C@@H]2CC(=O)c3c(O)cc(O)cc3O2)cc1O | 1 | 2
CC(=O)c1cccc(NC(=O)CN(c2ccc(Br)c(C)c2)S(C)(=O)=O)c1 | 1 | -2
C[C@@H]1CN([C@H](C)CO)C(=O)c2cc(NS(=O)(=O)c3cccs3)ccc2O[C@@H]1CN(C)Cc1ccc(C(=O)O)cc1 | nt | 1
O=C1C=CC(O)(/C=C/C(=O)OC[C@H]2O[C@@H](Oc3ccc(O)cc3)[C@H](O)[C@@H](OC(=O)/C=C/C3(O)C=CC(=O)C=C3)[C@@H]2O)C=C1 | 52* | -10
CN(C)c1ccc(C(=C2C=CC(=[N+](C)C)C=C2)c2ccc(N(C)C)cc2)cc1 | 76* | nt
O=C(/C=C/c1ccc(O)cc1)OC[C@H]1O[C@@H](Oc2cc(O)c3c(c2)OC(c2ccc(O)cc2)CC3=O)[C@H](O)[C@@H](OC(=O)/C=C/c2ccc(O)cc2)[C@@H]1O (stereo not given in full) | -1 | -1
COc1cccc2oc(-c3ccccc3)cc(=O)c12 | 1 | -2
Nc1cccc(-c2cc3c(Oc4cccc(O)c4)ncnc3[nH]2)c1 | 69* | -2
COc1ccc([Si](C)(C)[C@@H]2[C@@H](CCn3cc([C@H](O)c4ccccc4)nn3)O[C@]3(C(=O)N(Cc4ccc(N5CCOC5=O)cc4)c4ccccc43)[C@H]2C)cc1 | 2 | nt
CS(=O)(=O)NCCOc1ccccc1 | -3 | 3
